Test results published in PubChem BioAssay AID1053173 (Broad Institute, 2014).
Out of some 1,500 compounds screened, about 390 (26%) were called active. How the calls were made is not given here. These entries were drawn from the full list. Measured potencies and affinities stand elsewhere.

target: Histone-lysine N-methyltransferase NSD2 (Homo sapiens) (UniProt O96028); experiment: blockers of NSD2 H4 peptide methylation – biochemical, AlphaScreen, cherry-picked samples, dose response (AID 1053173); conditions: 120 min; series mostly up to 10 µM; activity change, negative = inhibition: at the top concentration;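 further: 0% = neutral control wells and -100% = positive control wells on each plate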
Sequence (O96028 whole entry, looked up): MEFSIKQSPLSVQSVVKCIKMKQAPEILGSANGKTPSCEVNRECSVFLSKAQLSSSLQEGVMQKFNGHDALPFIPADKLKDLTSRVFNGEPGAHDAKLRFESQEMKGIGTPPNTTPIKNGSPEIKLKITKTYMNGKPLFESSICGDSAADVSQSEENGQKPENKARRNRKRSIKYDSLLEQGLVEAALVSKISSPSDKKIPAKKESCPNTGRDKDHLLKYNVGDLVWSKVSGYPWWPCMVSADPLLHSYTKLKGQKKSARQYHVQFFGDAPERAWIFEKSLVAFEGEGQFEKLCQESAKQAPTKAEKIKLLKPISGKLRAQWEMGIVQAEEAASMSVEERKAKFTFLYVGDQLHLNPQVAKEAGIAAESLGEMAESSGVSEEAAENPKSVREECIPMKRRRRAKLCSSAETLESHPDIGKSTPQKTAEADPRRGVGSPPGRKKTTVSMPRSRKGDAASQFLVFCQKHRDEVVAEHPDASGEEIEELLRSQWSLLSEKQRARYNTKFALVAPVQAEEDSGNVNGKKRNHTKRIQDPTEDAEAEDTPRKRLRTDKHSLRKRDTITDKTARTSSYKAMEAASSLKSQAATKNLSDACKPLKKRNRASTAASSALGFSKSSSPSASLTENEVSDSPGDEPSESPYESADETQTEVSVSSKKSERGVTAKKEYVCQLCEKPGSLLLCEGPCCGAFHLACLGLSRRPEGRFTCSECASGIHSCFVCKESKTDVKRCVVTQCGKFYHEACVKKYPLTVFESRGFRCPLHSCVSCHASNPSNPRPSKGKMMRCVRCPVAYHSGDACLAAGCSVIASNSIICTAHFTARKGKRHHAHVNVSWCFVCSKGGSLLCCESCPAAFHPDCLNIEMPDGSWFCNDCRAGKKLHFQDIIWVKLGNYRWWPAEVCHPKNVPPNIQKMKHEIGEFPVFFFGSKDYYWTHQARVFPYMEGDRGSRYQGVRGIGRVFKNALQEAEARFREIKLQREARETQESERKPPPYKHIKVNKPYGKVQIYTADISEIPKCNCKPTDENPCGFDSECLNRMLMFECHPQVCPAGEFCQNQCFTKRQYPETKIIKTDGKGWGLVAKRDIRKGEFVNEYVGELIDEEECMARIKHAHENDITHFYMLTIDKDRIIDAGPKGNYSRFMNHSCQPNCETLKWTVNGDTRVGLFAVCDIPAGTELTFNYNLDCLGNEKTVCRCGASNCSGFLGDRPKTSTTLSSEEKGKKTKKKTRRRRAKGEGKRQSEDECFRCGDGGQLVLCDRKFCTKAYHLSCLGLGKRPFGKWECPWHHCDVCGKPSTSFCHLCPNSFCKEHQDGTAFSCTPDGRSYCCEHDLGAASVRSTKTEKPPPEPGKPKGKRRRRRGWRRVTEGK

Activity change, negative = inhibition, inactive:
O=c1cc(C=NNc2ccccc2)[nH]c(=O)[nH]1 -4.13%, O=C(O)c1cc(N/N=C/c2ccc3c(c2)OCO3)ccc1Cl -0.549%, Cc1noc(C)c1S(=O)(=O)N1CCN(S(=O)(=O)c2ccccc2C#N)CC1 4.24%, CCCC(CCC(=O)Nc1cccc([N+](=O)[O-])c1)C(=O)O (centres undefined) -0.707%, COc1cc(C(=O)Oc2cccc(/C=N/NC(=O)c3cccnc3)c2)cc(OC)c1OC -2.82%, CNC(=S)NC(CC(=O)OC)c1ccc2c(c1)OCO2 (centres undefined) 3.44%, CC[n+]1c(/C=C/Nc2ccccc2)oc2ccccc21 0.086%, Cc1cc(Cl)c(OCCN2C(=O)NC(C)(C)C2=O)c(Br)c1 -0.445%, COc1ccc(/C=C/C(=O)OCC(=O)NCC2CCCO2)cc1 (centres undefined) 3.92%, COc1ccccc1CN(Cc1cc2cc3c(cc2[nH]c1=O)OCCO3)Cc1nnnn1Cc1ccco1 -4.86%, CCOC(=O)CN(C(=O)COc1nc(-c2ccccc2)cc(C)c1C#N)c1ccccc1 -0.665%, COc1ccc(C(=O)Cc2nnc(C)s2)cc1 -1.01%, COc1ccc(C(=O)Nc2ccc3[nH]ccc3c2)cc1OC 4.26%, COc1cc(N)c(C(=O)c2nccc3cc(OC)c(OC)cc23)cc1OC -2.98%, C/C(=N/NC(=O)CCc1ccccc1)c1ccco1 -2.07%, Cc1ccccc1NC(=O)CN1CCC(C(=O)c2ccc3c(c2)OCCO3)CC1 -2.43%, COc1ccc(C2=NNC(c3cccs3)=Nc3ccc(OC)cc32)cc1 -11.7%, COc1ccc(-n2nnnc2-c2cnc(N3CCCC3)nc2C(F)(F)F)cc1 1.7%, O=[N+]([O-])c1cc2ncccc2c2ncccc12 -1.34%, Cc1cc(C)n(-c2ncccc2[N+](=O)[O-])n1 -2.95%, COc1ccc(/C=C(\C#N)C(=O)N2COCC2(C)C)cc1 -1.43%, COc1ccc(NC(=O)CN(C)S(=O)(=O)c2ccc(C)cc2)c([N+](=O)[O-])c1 -2.22%, C=CCc1cccc2cc(C(=O)Nc3ccc(NC(C)=O)cc3)c(=O)oc12 0.142%, COC(=O)c1cc(NC(=O)Nc2cc(OC)ccc2OC)cc(C(=O)OC)c1 0.332%, N=C1/C(=C\c2ccc(Br)o2)C(=O)N=C2SC(CC(=O)N3CCCCC3)=NN12 -4.58%, COc1ccc(/C=C2\N=C(C(C)(C)C)OC2=O)c(OC)c1 -1.37%, O=C(c1ccccc1F)N(Cc1cccs1)C1CCS(=O)(=O)C1 (centres undefined) -3.94%, Cc1ccc(C(=O)Nc2ccc(Cl)cc2C(F)(F)F)c(Cl)c1 0.435%, CCC1=[N+]([O-])C(C)(/C(C)=N\O)N(O)C1(C)C (centres undefined) 3.64%, COc1cc(NC(=O)c2[nH]c(C)c(C(C)=O)c2C)cc(OC)c1OC -2.22%, COc1ccc(C2SCCN2S(=O)(=O)c2ccccc2)cc1 (centres undefined) 1.06%, COc1ccc(NC(=O)C2Cc3c(-c4ccc(Cl)cc4)ccnc3O2)cc1 (centres undefined) 4.33%, O=C(O)CC1S/C(=N/N=C/c2ccc(-c3ccccc3[N+](=O)[O-])o2)NC1=O (centres undefined) -2.32%, CCN1C(=O)/C(=C\c2ccc(-c3ccc([N+](=O)[O-])cc3OC)o2)SC1=Nc1cccc(C(=O)O)c1 -11.5%, Nc1ccc2c(c1)OCCOCCOCCOCCOCCO2 0.815%, CCCOc1ccc(C(C)=O)cc1CC(C(N)=O)C(N)=O -1.92%, COc1ccc2c(c1)Cc1sc(NC(=O)c3ccccc3)nc1-2 -2.64%, NC(=O)c1nsc(C(=O)N(c2ccccc2)C(C(=O)NCC2CCCO2)c2ccc3ncccc3c2)c1N (centres undefined) 0.907%, O=C(Nc1ccc(S(=O)(=O)Nc2ncccn2)cc1)C1CC(=O)N(c2ccc(Cl)cc2)C1 (centres undefined) -2.03%, CCOC(=O)C1CCCN(C(=O)c2ccc(S(=O)(=O)Nc3ccccc3OC)cc2)C1 (centres undefined) 4.12%, O=C(NCCc1ccccn1)C1CCCN1S(=O)(=O)c1ccc(Cl)cc1 (centres undefined) 2.82%, Cn1c(SCC(=O)Nc2ccc3c(c2)OCCO3)nnc1-c1ccncc1 -2.11%, CCOC(=O)c1cccc(P(C)(C)=O)c1 -1.87%, COc1ccccc1NC(=O)c1ccc(NC(=O)C2COc3ccccc3O2)cc1 (centres undefined) -1.04%, C=CC[n+]1c(-c2ccc(Cl)cc2Cl)csc1Nc1c(C)n(C)n(-c2ccccc2)c1=O -13.5%, S=C(Nc1cccnc1)Nc1cccc2cnccc12 -0.94%, CCN(C(=S)Nc1cccnc1)c1cccc2ccccc12 -3.41%, O=c1c2ccccc2nnn1CSc1nc2ccccc2c(=O)n1CCCO 1.38%, O=C(NC(=S)Nc1ccccc1N1CCCC1)c1ccco1 -10.3%, Cc1cc2c(OCC(O)CNC3CCCCC3)cccc2[nH]1 (centres undefined) -6.61%, CC1=CS(=O)(=O)CC1Sc1ncn[nH]1 (centres undefined) -1.01%, COc1cccc(CNc2cccc3cccnc23)c1O -0.684%, Oc1ccc(CNc2ccccc2O)cc1 -2.41%, Cc1ccccc1N(C(=O)c1snc(C(N)=O)c1N)C(C)C(=O)NC1CCCCC1 (centres undefined) 0.295%, CC(=O)Nc1ccc(NCc2ccc(C)s2)cc1 1.27%, CCOc1c(O)ccc(/C=C2\SC(=S)NC2=O)c1[N+](=O)[O-] -7.61%, Cc1ccc(Cl)c(OCC(=O)Nc2cc(S(=O)(=O)N3CCOCC3)ccc2N2CCCC2)c1 1.64%, COc1ccc(CN(C(=O)CN2C(=O)NC3(CCC(C)CC3)C2=O)C(C)Cc2cccs2)cc1 (centres undefined) -1.57%, c1ccc(-c2nc(N3CCOCC3)c3ccccc3n2)nc1 -3.18%, CCc1nnc(NC(=O)COc2ccc3c(c2)OCO3)s1 -3.47%, CN1CCCCc2c1nc1ccccc1c2N (tested in a mixture with another compound) -14%, COc1cc(/C=C/C(=O)OCC(=O)NNC(=O)c2cc(Cl)ccc2OC)ccc1O 3.64%, Cc1cc(OCC(=O)Nc2ccccc2N2CCCCC2)ccc1C(C)C 2.21%, COc1ccccc1/C=N/Nc1cc(C)nc(N2CCOCC2)n1 11.2%, FC(F)(F)c1ccc(N/N=C/c2cccnc2)nc1 -1.15%, N#Cc1cc(-c2ccccc2)cnc1Sc1ccc(Cl)cc1 6.46%, CN1CC2(Cc3c1ccc1ccccc31)C(=O)OC(C)(C)OC2=O -0.443%, CC1=NOC(=O)/C1=C\c1ccc(-c2ccc(Cl)c(C(=O)O)c2)o1 -10.8%, Cc1cc(=O)cc(C)n1-c1ccc(O)cc1 -3%, CSc1ncccc1C(=O)OCC(=O)N1CC2(C)CC1CC(C)(C)C2 (centres undefined) -1.03%, Cn1c(=O)cc(SCC(=O)N2CCOCC2)c2ccc(Cl)cc21 -0.94%, O=S(=O)(Nc1nc(-c2ccco2)c(-c2ccco2)s1)c1ccc(F)cc1F -6.56%, O=C(COC(=O)c1cc(S(=O)(=O)N2CCOCC2)ccc1F)c1ccc[nH]1 -2.3%, CCN(CC)C(=O)c1cc([N+](=O)[O-])cc2c1-c1ccc([N+](=O)[O-])cc1C2=C(C#N)C#N -6.91%, CC(=O)c1cc(-c2ccccc2)n(CC(=O)NC2CCCCC2)c1C -3.33%, COc1ccc(-c2c3c(nc4sc(C(=O)Nc5cc(C)on5)c(N)c24)CCC3)cc1 12.8%, N=C1SCC(=O)N1c1ncc(Cc2cccc(Cl)c2)s1 4.23%, Cc1cccc(OCCC(=O)Nc2ccccc2C(N)=O)c1 -0.179%, CCn1cnc2c1c(=O)n(CC(=O)O)c(=O)n2Cc1ccccc1 -4.49%, Cc1c(C)n(Cc2ccccc2)c2ccc(C(=O)OCCCN(C)C)cc12 -4.55%, CCOC(=O)c1cc(-c2ccc(F)cc2)nc2c1c(=O)[nH]c(=O)n2Cc1ccccc1 6.15%, CCOC(=O)c1c(C)[nH]c(C)c1C(=O)COC(=O)[C@@H]1CCCN1S(=O)(=O)c1ccc(Cl)cc1 -6.9%, COC(=O)c1c(SCC(=O)Nc2ccc(C)c(C)c2)nc(=O)[nH]c1C -3.37%, Cc1cc(=O)n(Cc2ccccc2)c(O)c1C#N -1.83%, COc1ccc(S(=O)(=O)N(C)CC(=O)NCCN2CCOCC2)cc1Cl -0.151%, c1ccc(CCN2CN=C(Nc3nc4ccccc4s3)NC2)cc1 -2.52%, O=C1CC2(CCCCC2)CC(=O)N1CCc1ccccc1 -2.82%, Nc1ccc(N=Nc2ccccc2O)c(N)c1 -12.8%, O=C(OCc1ccc(Cl)c(Cl)c1)c1cccnc1Cl -0.016%, CCN1CCN(CCCNC(=O)c2ccc3c(c2)NC(=O)/C(=C\c2cccc(C)c2)S3)CC1 -3.33%, O=C(CN1CCOCC1)Nc1ccc(Oc2ccccc2)cc1 -1.22%, O=C(O)C=C1C2CC3CC(C2)CC1C3 -2.4%, COC(=O)CC1=NN(c2ccc(OC)cc2)C(=O)/C1=C\c1ccc(Cl)cc1 -0.285%, Nc1nonc1C(=O)N/N=C/c1cc2c(cc1[N+](=O)[O-])OCO2 -2.99%, CC(C)(C)C(=O)NC1CC2CCCC(C1)N2C(=O)Nc1ccc(Cl)cc1 (centres undefined) 4.82%, COc1ccc2c(C#N)c3ccccn3c2c1 -2.94%, COc1ccc(-c2cn[nH]c2N)cc1 4.01%, CN(C)CCCN1C(=O)c2cccc3c([N+](=O)[O-])ccc(c23)C1=O -14.9%, O=C1CC(=O)Nc2cc(S(=O)(=O)Nc3ccc(Cl)c(C(F)(F)F)c3)ccc2N1 0.666%, COc1ccc(NS(=O)(=O)c2cccc(C(=O)N3CCCCCC3)c2)cc1 -3.61%, CC(=O)NC1=NN(C(C)=O)C(C)(c2cccc([N+](=O)[O-])c2)S1 (centres undefined) -1.79%, CCOC(=O)C1(C)CCCN1C(=O)c1cccc(F)c1 (centres undefined) 1.47%, CC1(CC(=O)N/N=C/c2cc([N+](=O)[O-])c(O)cc2O)OCCO1 -0.127%, Cc1cc(NC(=O)COC(=O)c2cccc(S(=O)(=O)N3CCOCC3)c2)no1 2.01%, O=C(CSc1nc(-c2ccccc2)c(-c2ccccc2)o1)Nc1nnc(-c2ccccc2)s1 -2.84%, C/C(=N\NC(=O)CSc1nc2ccccc2o1)c1ccc(O)cc1 2.05%, O=C(CNc1ccc(F)cc1)N/N=C/c1c(O)ccc2ccccc12 3%, C=CCn1c(-c2ccc(OC)cc2)nc2nc3ccccc3nc21 -2.2%, O=c1[nH]c(CN2CCOCC2)nc2cc(Cl)ccc12 0.642%
